mHTT CaM bind: mutant huntingtin-calmodulin interaction inhibitors – biochemical, AlphaScreen, primary screen. P42858. AlphaScreen His-mHTT/GST-CaM binding, luminescence. inhibition, % at 15 µM. 3.6% of 190,000 active. AID 1671202, 2021;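 further: 0% = both proteins with DMSO and 100% = one protein alone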
Pf apPOL inh: Pf-apPOL inhibitors, biochemical, fluorescence. 0.25% of 210,000 active. inhibition, % at 10 µM. Plasmodium falciparum apicoplast DNA polymerase (apPOL). AID 1794808, 2022. Recombinant Pf-apPOL, molecular beacon fluorescence, 1.5 h
* hit, by the source's call; / = no result shown. Hits are enriched below; roughly 3.6% of the tested compounds scored in any of these assays. No stated cut-off is given here; in the data, active means inhibition above about 50%; inactive means the rest.

SMILES	mHTT CaM bind	Pf apPOL inh
O=C(Nc1ccccc1O)c1cc(S(=O)(=O)N2CCCCC2)ccc1Cl	3.0	-0.9
O=S(=O)(Nc1ccc(-n2cccc2)cc1)c1cc(C(F)(F)F)cc(C(F)(F)F)c1	/	-6.0
Nc1ccc(Cc2ccc(N)c(O)c2)cc1O	86.7*	59.5*
COc1ccc(-n2c(NN)nc3sc4c(c3c2=O)CCCC4)cc1	60.9*	-4.7
CC(C)Cn1c(=O)c(N2CCN(S(C)(=O)=O)CC2)nc2ccncc21	2.6	-1.3
CN1CCC(N(CC2CCOC2)C(=O)c2ccccc2)CC1 (stereo not given)	-6.0	1.2
CCN(CC)S(=O)(=O)c1ccc(-c2csc(=Nc3ccc(C)cc3)n2C)cc1	-1.0	-9.1
COc1ccc(-c2nnc(SCC(=O)N3CCN(C)CC3)nc2-c2ccc(OC)cc2)cc1	29.0	54.1*
O=C1OC(c2cc(F)c(F)cc2Cl)=N/C1=C\c1ccccc1	3.0	0.7
O=C(NC(c1ccccc1Cl)c1ccc2cccnc2c1O)c1ccccc1 (stereo not given)	73.0*	4.4
COc1ccc(C2/C=C\CN(C(=O)c3ccc(C)cc3)CC(=O)N2Cc2ccc(F)cc2)cc1 (stereo not given)	74.7*	-3.3
Cc1ccc(S(=O)(=O)N2CC=C(c3cn(C(C)C)c4ncccc34)CC2)cc1Cl	40.0	-13.5
C=CCn1c(=O)n([C@@H]2O[C@H](CO)[C@@H](O)[C@H]2O)c2nc(N)[nH]c(=O)c21	-0.8	/
Brc1cccc(CN2CCC(N3CCCCCC3)CC2)c1	-1.8	70.4*
O=C(CN1C(=O)C(c2ccccc2)=NC12CCCC2)Nc1cccc(Cl)c1	73.6*	-1.2
CC(C)S(=O)(=O)c1ccc(CC(=O)NCC(O)c2ccc(C(F)(F)F)cc2)cc1 (stereo not given)	-4.3	-4.9
OC(C#CC(O)(c1ccccc1)c1ccccc1)c1ccccc1F (stereo not given)	-5.0	87.8*
CCN(C)c1ccc(/C=C2/C(=O)N(c3cccc(Cl)c3)N=C2C)cc1	68.0*	-10.7
Cc1ccnc(Nc2nc(-c3sc(C)nc3C)cs2)c1	30.4	0.7
CN(C)c1ccc(NC(=O)c2cccc(I)c2)cc1	79.5*	-3.1
Cc1ccc(Nc2nc(-c3ccccc3)cs2)cc1Cl	54.5*	-6.8
O=C(CN1CCOCC1)N1CCCCC1c1nc(-c2ccncc2)no1 (stereo not given)	-0.2	0.0
Cc1ccc(N2C(=O)CC(NCCc3ccccc3)C2=O)cc1Cl (stereo not given)	1.9	-3.9
COc1ccccc1NC(=O)N1CCCC1c1nc(-c2ccccc2C)no1 (stereo not given)	-6.9	-3.2
C=C1CCN([C@@H](CC(C)C)C(=O)Nc2nc3ccc(Cl)cc3s2)S(=O)(=O)c2ccccc21	94.2*	-4.3
SMILES	mHTT CaM bind	Pf apPOL inh
Cc1ccc(C)c(NC(=O)C2CCc3nc(N4CCN(C(=O)C(C)C)CC4)sc3C2)c1 (stereo not given)	12.6	3.9
CC1(C)Cc2ccccc2-c2nnc(-c3ccncc3)n21	-3.3	-90.7
Cn1c(C2CCN(C(=O)Nc3ccc(F)cc3)CC2)cc(=O)n2nccc12	-6.7	-2.7
CSc1cccc(NC(=O)CN2CCc3[nH]c4c(C)c(Cl)ccc4c(=O)c3C2)c1	-1.1	-8.8
O=C(c1cn2c(n1)COCC2)N1CCC(Cc2ccccc2)CC1	35.5	-5.2
CCOC(=O)CNC(=O)N1CCCC1c1cccc(F)c1 (stereo not given)	-5.8	-4.6
COc1ccc(C(CCN2CCCC2)c2c(OC)cc(OC)c3c(-c4ccccc4)cc(=O)oc23)cc1 (stereo not given)	98.3*	-11.5
COc1ccc(-n2nc3c(c2NC(=O)c2ccccc2OC)CS(=O)C3)cc1 (stereo not given)	-4.0	-0.4
COCCNC(=O)c1cnn2c(C)c(Cc3cccc(Br)c3)c(C)nc12	63.0*	-9.4
COCCn1cc2c3c(cccc31)CN(C(=O)c1cccc(F)c1)CC2	53.9*	-0.9
CCN(CC)C(=O)c1cc2c(s1)CCC(C(=O)N1CCC(C)CC1)C2 (stereo not given)	3.3	-8.6
O=[N+]([O-])C(=C1SCCS1)C(=C(Cl)Cl)N1CCOCC1	19.0	-5.6
O=C(Nc1ccc2c(c1)OCO2)C1CCCN(c2cnn(Cc3ccccc3)c(=O)c2)C1 (stereo not given)	69.3*	-1.9
Cn1nc(C(=O)NCc2ccccc2)c2c1CCN(C(=O)Cc1ccccc1)C2	43.3	-5.6
Cc1ccc(-n2nc3c(c2NC(=O)c2c(F)cccc2Cl)CS(=O)(=O)C3)c(C)c1	7.0	-6.1
CC(c1ccccc1)N1Cc2cc(NC(=O)CC(C)(C)C)ccc2OCC1=O (stereo not given)	5.4	-1.8
Cc1oc2ncn3nc(-c4csc5c4CCCC5)nc3c2c1C	-4.4	-1.7
N#C/C(=C\c1cccc(Br)c1)c1nc2ccccc2[nH]1	2.9	-2.4
Cc1cccc(C(=O)N2CCc3c(c(C(=O)NCc4ccc(Cl)cc4)nn3C)C2)c1	91.2*	23.2

High-throughput results deposited in PubChem by University of Kansas High Throughput Screening Laboratory.
